# IL-1B inflam inh – inflammasome signaling inhibition, IL-1 beta readout; THP-1 LPS/ATP IL-1B secretion, AlphaLISA, 16 h; active compounds read low; activity change, % at 57.5 µM; hit rate 4.7% among 360,000; AID 743279; in the data active = activity change below about -50%; inconclusive = mostly about -30% to -49%
#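 Secreted IL-1B measured by AlphaLISA bead assay after 16 h compound exposure of THP-1 cells; compounds (final up to 57.5 uM) added 1 h before LPS (250 ng/mL) and ATP (1.25 mM) stimulation; lower signal means less secretion.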
# HT1080 IDH1KD tx – toxicity to HT-1080 IDH1 knockdown cells (counter line); HT-1080 IDH1 knockdown viability, ATP luminescence, 48 h; Potency, µM (titrated, usually from 46.1 µM), for inactives: at the highest dose activity, negative = toxicity, hits mostly cytotoxic; AID 686971; hit rate 2% among 360,000;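 also: potency is read from the fitted curve at half-maximal effect; 0% = DMSO wells and -100% = cell-free medium wells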
#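 Using the IDH1-knockdown HT-1080 line run in the same batch and compound series as the NT line, viability after 48 h at 37 °C was determined by CellTiter-Glo luminescence and expressed as % activity.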
# HT1080NT lethal – kills 2HG-producing HT-1080-NT fibrosarcoma cells. HT-1080-NT fibrosarcoma viability, CellTiter-Glo ATP luminescence, 48 h. hit rate 1.6% among 360,000. Potency, µM (series often up to 46.1 µM), for inactives: top-dose activity, negative = less viability, hits mostly cytotoxic;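 also: NT is the 2HG producing partner of a matched IDH1 knockdown line; potency is read from the fitted curve at half-maximal effect; 0% = DMSO-treated cells and -100% = media-only wells without cells; nearly all actives have a fitted effect of over 55% in size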
#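 Read-out is CellTiter-Glo luminescence after 10 minutes at room temperature, following 48 hours' compound treatment of HT-1080-NT cells (750 cells/well, RPMI, 5% FBS, 37 degrees C).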
# TDP1 cell CPT – growth inhibition of DT40 Tdp1-/-;hTDP1 cells with camptothecin (screen for TDP1 inhibitors). AID 686979. chicken DT40 Tdp1-/-;hTDP1 cells + 20 nM CPT, ATP luminescence, 48 h. hit rate 12% among 420,000. Potency, µM (doses to about 46.2 µM), for the others: at the highest dose activity change, negative = growth inhibition, usual class: inhibitors; also: potency is read from the fitted curve at half-maximal effect; nearly all actives have a fitted effect of over 55% in size
#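 Chicken DT40 Tdp1-/- cells stably complemented with human TDP1 were seeded at 400 cells/well in medium containing 20 nM camptothecin, exposed to pin-transferred compounds, and grown at 37 °C for at least 48 hr. Viability was read as ATP luminescence.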
# DT40 TDP1 no CPT – qHTS for Inhibitors of human tyrosyl-DNA phosphodiesterase 1 (TDP1): qHTS in cells in absence of CPT. DT40 Tdp1-/- hTDP1 cells, no CPT, ATP luminescence, 48 h. Potency, µM (titrated, usually from 46.2 µM), without a hit: at the highest dose activity change, negative = growth inhibition, most hits filed as inhibitors. hit rate 15% among 420,000. AID 686978, 2013; also: potency is read from the fitted curve at half-maximal effect; nearly all actives have a fitted effect of over 55% in size
#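 Compound effects on proliferation are scored in DT40 Tdp1-/-;hTDP1 cells in the absence of CPT. ATP levels (CellTiter-Glo luminescence) are recorded after a ≥48 hr, 37 °C incubation.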
# Active calls of the source: *; ? = inconclusive; · = no result given; [ ] = dose if it differs, or a comment. Compounds with a hit are over-represented: about 19% of the library has one in this group of screens. Unless noted, calls follow the shape of the dose curve; as a rule, active = well fitted curve in the direction sought with a large enough effect; inconclusive = small, poorly fitted or top-dose-only effect, or another doubt; inactive = no such curve, though single readings can be large; an effect the other way counts as inactive or inconclusive. Unless noted, % is scaled to controls: 0 for no effect and ±100 for the full control effect.
SMILES,IL-1B inflam inh,HT1080 IDH1KD tx,HT1080NT lethal,TDP1 cell CPT,DT40 TDP1 no CPT
COc1ccccc1CNC(=O)C(C)NS(=O)(=O)c1ccc(Br)cc1 (stereo unspecified),9,-4%[9.24 µM],0%,-11%,?
COc1cc2ccccc2cc1C(=O)N(CCN(C)C)c1nc2ccc(C)cc2s1,-21,16µM*,23µM*,?,?
COc1ccc(/C=N/NC(=O)c2nc(-c3ccccc3)n(-c3ccccc3)n2)cc1,-2,9%,0%,10%,3%
O=C(NC1CCCCCC1)c1cccnc1Sc1ccccc1,3,0%,0%,-9%,?
CCCC(=O)Nc1nc(C)c(-c2csc(Nc3ccccc3C)n2)s1,-8,-12%,-1%,-2%,8%
COC(=O)c1cc(Sc2c(Cl)cccc2Cl)ccn1,32,?,-19%,-25%,2.3µM*
O=C(Nc1ccc(Nc2ccccc2)cc1)c1ccccc1,-27,-3%,-4%,?,21µM*
COc1ccc2c(c1OC)C(=O)N1c3ccccc3C(=O)N(c3ccccc3)C21 (stereo unspecified),-12,1%,-9%,12µM*,9.2µM*
Cc1ccccc1-c1nn2c(=O)cc(CN3CCN(C(=O)c4ccccc4Br)CC3)nc2s1,·,·,·,-18%,?
C/C(=N\Nc1nc2ccccc2[nH]1)c1ccc(Cl)s1,-97*,?,?,?,23µM*
COc1ccc(NC(=O)C2=C(C)Nc3ncnn3C2c2sccc2C)cc1 (stereo unspecified),·,·,·,0%,7%
COc1cc(OC)c(NC(=O)c2sc3nc4n(c(=O)c3c2C)CCCC4)cc1Cl,·,·,·,34%,3%
CCOc1ccc2nc(N3CCCC(C(=O)NCCCOC)C3)sc2c1 (stereo unspecified),·,·,·,16µM*,18µM*
Cn1c(CN2CCOCC2)nnc1SCC(=O)Nc1cc(Cl)ccc1Cl,12,8%,-3%,-3%,-13%
Cc1ccc(NC(=O)CS(=O)CC(=O)Nc2ccccc2-c2ccc(C)o2)cc1 (stereo unspecified),-9,?,-22%,?,-26%
CCCc1cc(NC(=O)COC(=O)c2nccnc2N)n(-c2ccccc2)n1,27,3%,7%,0%,-22%
O=C(CSc1nccc(=O)[nH]1)Nc1ccc(Br)c(Cl)c1,29,8%[9.24 µM],0%,0%,-14%
Cn1c(O)c(N=NC(=O)c2cccc(S(=O)(=O)N3CCCCC3)c2)c2ccccc21,-22,-19%,-22%,16µM*,?
Cc1ccc2nc(NS(C)(=O)=O)sc2c1,34,1%,19%,?,20%
Cc1ccc(S(=O)(=O)N(C)c2ccc(OC(=O)CN3C(=O)NC(C)(c4ccccc4)C3=O)cc2)cc1C (stereo unspecified),0,1%,-4%,-11%,-4%
CCN(CC)Cc1ccc(Nc2ccnc3cc(Cl)ccc23)cc1O,·,·,·,7.3µM*,6.5µM*
Nc1nc2ccccc2cc1C(=O)NCc1cccs1,48,-26%,-11%,9.2µM*,7.3µM*
COc1ccc(N2C(=O)CSC2c2ccc3c(c2)OCO3)cc1 (stereo unspecified),10,-7%,-1%,2%,-8%
CCCc1nn2c(=O)cc(CSCC(=O)Nc3ccc(OC)cc3)nc2s1,-2,18%,9%,-8%,3%
CCN(CC)CCCNC(=O)c1cc2c(-c3cccc(OC)c3)nn(C)c2s1,?,?,?,?,15µM*
COc1cc(/C=N/Nc2cccc3cccnc23)cc(OC)c1O,?,-13%,-12%,?,16µM*
CC(=O)Nc1ccccc1Oc1ccccc1,-21,-6%,0%,-3%,17%
CC1Cc2ccccc2N1c1ncnc2nc[nH]c12 (stereo unspecified),-11,2%,1%,?,23µM*
CN(c1ccccc1)S(=O)(=O)c1cccc(NC(=O)CCNC(=O)c2ccco2)c1,21,-1%,1%,?,?
COc1ccccc1NC(=S)NCc1ccccn1,0,-12%,19%,2.3µM*,4.1µM*

# Screening results deposited in PubChem by National Center for Advancing Translational Sciences (NCATS).
